The source of these data is PubChem BioAssay (NCATS).

The test system of assay [1] is Zika virus NS2B-NS3 protease. As to the kind of experiment: Primary screen GU AMC qHTS for Zika virus inhibitors (AID 1347154).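 Also: 0% = no-inhibitor control and -100% = no-enzyme control; nearly all actives have a fitted effect of over 70% in size.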 The gist of the method:
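Fluorogenic AMC-substrate cleavage by noncovalent NS2B-NS3 protease complex (25 nM, pH 8.0 Tris buffer with Tween 20) followed for 15 minutes at room temperature (~20% conversion). Percent inhibition from ex340/em450 signal change, fitted by 4-parameter Hill equation.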

A short description of assay [2]: qHTS to identify inhibitors of the type 1 interferon - major histocompatibility complex class I in skeletal muscle: primary screen against the NCATS Mechanism Interrogation Plate v5.0 (MIPE) Libary (AID 1347411).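 Also: plate controls were vehicle for no effect and reference inhibitor for full effect; nearly all actives have a fitted effect of over 65% in size.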 The gist of the method: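 Seed engineered human myoblasts (HLA-B HiBit) in medium without dexamethasone containing 4 ng/ml IFN-beta; after 1 hr add compound titrations (top 46 uM final). Incubate 24 hrs at 37 C, lyse 10 min with HiBiT reagent, read luminescence.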
(In general: qHTS replaces the single test concentration by a dilution series.)

The nature of assay [3]: Primary qHTS for inhibitors of nuclear receptor binding SET domain protein 2 (NSD2) in an isogenic RCH-ACV NSD2 p.E1099K mutant (9B) (AID 1645876). Also: potency is read from the fitted curve at half-maximal effect; nearly all actives have a fitted effect of over 70% in size.
Assay [4] is described as follows: Primary qHTS for inhibitors of nuclear receptor binding SET domain protein 2 (NSD2) in an RCH-ACV wild type WT cells (2C) (AID 1645877). Also: potency is read from the fitted curve at half-maximal effect; nearly all actives have a fitted effect of over 70% in size.
For assay [5], the target named is Glutathione peroxidase 1 (Homo sapiens) (UniProt P07203). Description: Primary qHTS Assay for Inhibitors of Recombinant Selenoprotein Glutathione Peroxidase 1 (GPX1) (AID 1845191). Also: nearly all actives have a fitted effect of over 65% in size. An outline of the steps: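 NADPH consumption tracked by fluorescence at 340/450 nm between t=0 and t=15 min, room temperature. Final mix: 10 nM GPX1, 100 nM glutathione reductase, 1 mM GSH, 0.5 mM NADPH, 0.5 mM cumene hydroperoxide, 0.01% BSA; 30 min compound–enzyme preincubation.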

The target of assay [6] is Phospholipid hydroperoxide glutathione peroxidase GPX4 (Homo sapiens) (UniProt P36969). Description: Primary qHTS Assay for Inhibitors of Recombinant Selenoprotein Glutathione Peroxidase 4 (GPX4) (AID 1845192). Also: % is scaled to controls: 0 for no effect and ±100 for the full control effect; nearly all actives have a fitted effect of over 65% in size. The following applies: outcome: dose series up to 50 µM unless noted. The gist of the method:
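NADPH consumption followed by fluorescence at 340/450 nm, t=0 and after 15 min at room temperature. Reaction started with cumene hydroperoxide (0.5 mM final) after 30 min compound–GPX4 preincubation; final 200 nM GPX4, 100 nM GR, 1 mM GSH, 0.5 mM NADPH.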

Assay [7] is described as follows: qHTS drug screen for cell cycle checkpoint inhibitors in PARPi-resistant BRCA-mutant ovarian cancer cell lines. (AID 1963452; calls by dose curve). Conditions: PEO1/OlaR viability, CellTiter-Glo luminescence, 96 h, stronger effect = lower value. An outline of the steps:
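PEO1, PEO4 and PEO1/OlaR ovarian cancer cells, 600 per well, exposed 96 h at 37C to a dilution series. Viability read by CellTiter-Glo luminescence, normalized to DMSO and empty wells; activity summarized as Z-AUC.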

A short description of assay [8]: Primary qHTS for small molecule stabilizers of the endoplasmic reticulum resident proteome: Secreted ER Calcium Modulated Protein (SERCaMP) assay (AID 1508630). Also: % is scaled to controls: 0 for no effect and ±100 for the full control effect. An outline of the steps: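 The SH-SY5Y reporter protocol was run at 3 concentrations up to 38.3 uM (primary) or 11 concentrations (follow-up): 16 h compound, 100 nM thapsigargin for 4 h, then extracellular luciferase luminescence.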

Assay [9] concerns the target Cytochrome P450 2C9 (Homo sapiens) (UniProt P11712). As to the kind of experiment: Cytochrome P450 family 2 subfamily C member 9 (CYP2C9) small molecule antagonists: luciferase biochemical (cell-free) qHTS assay (AID 1645842; active = well fitted curve in the direction sought with a large enough effect in the repeat runs; an effect the other way counts as inactive or inconclusive; also: % is scaled to controls: 0 for no effect and ±100 for the full control effect; nearly all actives have a fitted effect of over 55% in size). An outline of the steps: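 P450-Glo CYP2C9 system: proluciferin substrate with enzyme in mix containing 0.4% BSA, 10 min at room temperature, then NADPH regeneration solution added and incubated 1 h at 37C. Detection reagent stopped reaction; luminescence read after 20 min as RLU.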

Assay [10] is described as follows: qHTS assay to identify inhibitors of the type 1 interferon - major histocompatibility complex class I in skeletal muscle: Counter screen cell viability and HiBit confirmation (AID 1347412). Also: nearly all actives have a fitted effect of over 60% in size. Also: potency is read from the fitted curve at half-maximal effect. As to activity change, negative = inhibition: % is scaled to controls: 0 for no effect and ±100 for the full control effect. The following applies: iHSKM muscle cells + IFN-b, HiBiT or CellTiter-Glo, 24 h. An outline of the steps:
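Luminescence read-out: Nano-Glo HiBiT lytic signal from C-terminally HiBiT-tagged HLA-B in CRISPR-edited human myoblasts, plus CellTiter Glo ATP as viability counter screen. IFN-beta 4.0 ng/ml; 24 hrs treatment at 37 C, 5% CO2.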

Inconclusive results are not listed. Activity calls are given as the source filed them. Unless noted, calls follow the shape of the dose curve; as a rule, active = well fitted curve in the direction sought with a large enough effect; inconclusive = small, poorly fitted or top-dose-only effect, or another doubt; inactive = no such curve, though single readings can be large; an effect the other way counts as inactive or inconclusive.

Chain of Glutathione peroxidase 1 (Homo sapiens) (P07203 whole entry, looked up): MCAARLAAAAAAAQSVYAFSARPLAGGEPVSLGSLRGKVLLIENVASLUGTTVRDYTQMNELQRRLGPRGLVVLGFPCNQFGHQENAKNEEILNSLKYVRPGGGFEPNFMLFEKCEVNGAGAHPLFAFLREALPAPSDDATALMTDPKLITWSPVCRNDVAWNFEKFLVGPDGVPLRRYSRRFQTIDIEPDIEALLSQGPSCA
Chain of Cytochrome P450 2C9 (Homo sapiens) (P11712 whole entry, looked up): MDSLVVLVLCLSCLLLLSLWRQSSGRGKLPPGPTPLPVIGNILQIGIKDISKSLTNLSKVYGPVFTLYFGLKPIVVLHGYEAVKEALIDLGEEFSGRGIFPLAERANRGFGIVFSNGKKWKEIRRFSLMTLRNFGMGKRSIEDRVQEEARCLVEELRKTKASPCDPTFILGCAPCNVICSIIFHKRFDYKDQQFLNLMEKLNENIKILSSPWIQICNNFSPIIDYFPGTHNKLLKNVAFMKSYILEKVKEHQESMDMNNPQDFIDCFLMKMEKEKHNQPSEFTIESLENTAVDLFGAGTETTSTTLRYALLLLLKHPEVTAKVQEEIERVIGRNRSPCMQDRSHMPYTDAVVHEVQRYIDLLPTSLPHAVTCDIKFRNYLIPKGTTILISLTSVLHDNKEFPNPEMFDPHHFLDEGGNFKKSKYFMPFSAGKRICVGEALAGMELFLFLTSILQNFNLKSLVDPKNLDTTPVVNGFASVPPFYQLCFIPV
Chain of Phospholipid hydroperoxide glutathione peroxidase GPX4 (Homo sapiens) (P36969 whole entry, looked up): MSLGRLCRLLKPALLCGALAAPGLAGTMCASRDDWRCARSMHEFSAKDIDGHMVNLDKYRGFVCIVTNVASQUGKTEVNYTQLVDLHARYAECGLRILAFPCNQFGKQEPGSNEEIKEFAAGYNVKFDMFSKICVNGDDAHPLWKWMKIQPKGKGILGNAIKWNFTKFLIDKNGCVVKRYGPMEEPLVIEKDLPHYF

Take `Cc1nn(C)c2nc(NNC(=O)Nc3cc(Cl)nc(Cl)c3)cc(C(C)C)c12`: in [1], the Potency result was “inactive”.

With `COc1ccc(S(=O)(=O)N(CCO)c2ccccc2CN(C)C/C=C/c2ccc(Cl)cc2)cc1`, the Potency entry in [1], in [2], in assay [5] and in [6] was “inactive” in each case. For the same compound, the Potency is 7.42 µM (active) in assay [3] and 8.33 µM (active) in [4]. Further, the Z-AUC in [7] was -0.289 (inactive); in assay [7] (measured here: PEO1 parental Z-AUC), -0.166; in [7] (measured here: PEO4 Z-AUC), 0.482.

With `C=C1C(=O)O[C@@H]2[C@H]3O[C@]3(C)CC/C=C(\C)CC[C@@H]12`, the Potency entry in assay [1], in assay [8] and in assay [9] was “inactive” each time. For the same compound, the Potency in assay [3] was 3.72 µM (active); in assay [4] it was 2.09 µM (active); in assay [10] (HiBiT), 7.01 µM (active). Moreover, the activity change, negative = inhibition in assay [10] (Viability, at 45.9 µM (top of the series)) is 0.032% (inactive).

Turning to `CSc1ccc([C@H]2CN3CCC[C@H]3c3ccccc32)cc1`, in assay [1], the Potency entry was “inactive”.
